# Measurements: PubChem BioAssay (NCATS)
# Inconclusive results are not listed. Entries that show only a call come without a potency. Calls of active or inactive are those of the source. Unless noted, calls come from the whole dose curve; as a rule, active = well fitted curve in the direction sought with a large enough effect; inconclusive = small, poorly fitted or top-dose-only effect, or another doubt; inactive = no such curve, though single readings can be large; an effect the other way counts as inactive or inconclusive.
# Columns and labels:
# [1] = molecular target: 3',5'-cyclic-AMP phosphodiesterase 4B (Homo sapiens) (UniProt Q07343); assay: qHTS Assay for Inhibitors of PDE-IV (AID 607; active = well fitted activation curve with a large enough effect in the main read-out, with a control signal flat, not every such curve was filed as active); conditions: HEK293 ACTOne CNG channel cells, membrane potential fluorescence; series mostly up to 22.9 µM
# Chain of 3',5'-cyclic-AMP phosphodiesterase 4B (Homo sapiens) (Q07343 whole entry, looked up): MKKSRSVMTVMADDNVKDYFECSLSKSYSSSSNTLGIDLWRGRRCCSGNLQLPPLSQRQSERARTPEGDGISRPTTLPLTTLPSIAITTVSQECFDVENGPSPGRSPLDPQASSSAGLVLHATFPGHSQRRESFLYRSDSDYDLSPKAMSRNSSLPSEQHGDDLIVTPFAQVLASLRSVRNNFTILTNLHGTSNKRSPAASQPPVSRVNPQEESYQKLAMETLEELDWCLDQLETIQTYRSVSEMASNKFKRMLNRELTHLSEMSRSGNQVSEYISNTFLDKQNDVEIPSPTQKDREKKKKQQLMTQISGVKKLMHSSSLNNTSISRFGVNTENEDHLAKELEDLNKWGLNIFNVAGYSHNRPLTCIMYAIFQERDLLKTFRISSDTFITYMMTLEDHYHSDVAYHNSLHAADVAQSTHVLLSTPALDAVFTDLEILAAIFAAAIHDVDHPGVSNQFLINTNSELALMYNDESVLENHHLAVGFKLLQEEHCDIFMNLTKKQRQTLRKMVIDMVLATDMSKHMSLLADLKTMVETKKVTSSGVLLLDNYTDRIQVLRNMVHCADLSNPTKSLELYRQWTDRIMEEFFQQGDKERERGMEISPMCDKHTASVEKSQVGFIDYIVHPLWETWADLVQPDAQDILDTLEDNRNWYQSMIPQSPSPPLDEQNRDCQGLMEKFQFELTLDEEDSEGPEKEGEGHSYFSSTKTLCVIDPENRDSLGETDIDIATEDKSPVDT
# Summary of the method: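 Cell-based read-out of cAMP via a modified cyclic nucleotide-gated channel and membrane potential dye (535/590 nm) in HEK293 cells expressing PDE4 endogenously. Compounds tested up to 22.9 uM final; 100 uM RO 20-1724 reference.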
# [2] = Cell Viability - NIH 3T3 (AID 541); conditions: NIH 3T3 cell viability, qHTS; activity change, negative = cytotoxicity: at 92.2 µM (top of the series);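 note: cells exposed to compound for 40 hours; nearly all actives have a fitted effect of over 25% in size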
# Summary of the method: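 Cells seeded at 1000/well, rested 5 hr at 37 °C, then dosed and incubated 40 hr at 37 °C. CellTiter-Glo added, 20 min room temperature, luminescence read. AC50 by Hill fit.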
# [3] = molecular target: Androgen receptor (Homo sapiens) (UniProt P10275); assay: qHTS assay for small molecule antagonists of androgen receptor signaling (AID 588516; active = well fitted curve in the direction sought with a large enough effect in the signal ratio, with a control signal flat, not every such curve was filed as active; the % refers to the signal ratio); conditions: AR-UAS-bla HEK293, beta-lactamase ratio, antagonist mode, 16 h; series mostly up to 76.8 µM
# Chain of Androgen receptor (Homo sapiens) (P10275 whole entry, looked up): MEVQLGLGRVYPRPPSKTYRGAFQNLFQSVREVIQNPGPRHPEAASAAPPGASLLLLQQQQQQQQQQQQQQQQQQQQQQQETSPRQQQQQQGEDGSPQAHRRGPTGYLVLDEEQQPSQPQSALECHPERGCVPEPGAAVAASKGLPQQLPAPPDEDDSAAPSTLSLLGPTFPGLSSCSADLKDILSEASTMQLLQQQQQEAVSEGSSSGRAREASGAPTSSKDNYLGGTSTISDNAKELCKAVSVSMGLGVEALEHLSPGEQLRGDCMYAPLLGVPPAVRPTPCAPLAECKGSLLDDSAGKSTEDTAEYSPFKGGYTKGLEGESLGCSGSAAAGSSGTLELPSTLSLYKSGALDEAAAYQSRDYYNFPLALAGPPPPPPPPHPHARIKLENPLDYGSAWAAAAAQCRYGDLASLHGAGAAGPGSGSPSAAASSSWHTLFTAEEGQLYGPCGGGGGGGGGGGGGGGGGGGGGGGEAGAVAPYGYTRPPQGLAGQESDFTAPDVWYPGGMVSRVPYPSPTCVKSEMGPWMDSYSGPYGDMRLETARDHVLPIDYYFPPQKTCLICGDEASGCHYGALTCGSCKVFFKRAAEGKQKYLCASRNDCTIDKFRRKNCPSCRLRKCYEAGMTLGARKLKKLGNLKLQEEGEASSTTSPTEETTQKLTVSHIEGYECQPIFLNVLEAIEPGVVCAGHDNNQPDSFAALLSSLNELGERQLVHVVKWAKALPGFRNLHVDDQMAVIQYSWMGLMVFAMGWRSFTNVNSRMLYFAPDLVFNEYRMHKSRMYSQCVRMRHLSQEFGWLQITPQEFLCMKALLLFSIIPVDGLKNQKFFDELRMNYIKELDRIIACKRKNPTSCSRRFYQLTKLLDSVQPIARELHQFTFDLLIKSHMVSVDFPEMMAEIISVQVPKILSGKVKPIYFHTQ
# Summary of the method: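 Compounds tested in titration against 10 nM R1881 in AR-responsive bla reporter HEK 293 cells; CCF4 fluorescence (460/530 nm) after 16 h exposure gave IC50 and efficacy.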
# [4] = Cellular Toxicity (caspase-3) H-4-II-E (AID 663); conditions: H-4-II-E rat hepatoma; Potency: caspase-3 activation; series mostly up to 92.2 µM;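 note: cells exposed to compound for 16 hr before readout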
# Summary of the method: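 H-4-II-E rat hepatoma, 1500 cells/well, 5 hr settle at 37 °C; compound 16 hr, 37 °C, complete medium; Caspase-Glo 3/7, 20 min RT; luminescence. DMSO = 0%, 100 uM tamoxifen = 100%; Hill-equation AC50.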
# [5] = Cell Viability - LYMP2-015 (AID 971); conditions: LYMP2-015 lymphoblastoid cell viability; series mostly up to 92.2 µM; note: nearly all actives have a fitted effect of over 55% in size
# Summary of the method: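 Cells are seeded at 2500 per well and incubated 5 hr at 37 C. Compounds are added across a concentration series for 24 hr at 37 C. CellTiter-Glo is added, and luminescence is read after 30 min at room temperature.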
# [6] = molecular target: Luciferin 4-monooxygenase (Photinus pyralis) (UniProt P08659); assay: Biochemical firefly luciferase enzyme assay for NPC (AID 624030);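 note: purified P. pyralis luciferase at 10 nM with luciferin and ATP substrate; nearly all actives have a fitted effect of over 70% in size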; conditions: purified P. pyralis luciferase, luminescence, 5 min; series mostly up to 58.6 µM
# Chain of Luciferin 4-monooxygenase (Photinus pyralis) (P08659 whole entry, looked up): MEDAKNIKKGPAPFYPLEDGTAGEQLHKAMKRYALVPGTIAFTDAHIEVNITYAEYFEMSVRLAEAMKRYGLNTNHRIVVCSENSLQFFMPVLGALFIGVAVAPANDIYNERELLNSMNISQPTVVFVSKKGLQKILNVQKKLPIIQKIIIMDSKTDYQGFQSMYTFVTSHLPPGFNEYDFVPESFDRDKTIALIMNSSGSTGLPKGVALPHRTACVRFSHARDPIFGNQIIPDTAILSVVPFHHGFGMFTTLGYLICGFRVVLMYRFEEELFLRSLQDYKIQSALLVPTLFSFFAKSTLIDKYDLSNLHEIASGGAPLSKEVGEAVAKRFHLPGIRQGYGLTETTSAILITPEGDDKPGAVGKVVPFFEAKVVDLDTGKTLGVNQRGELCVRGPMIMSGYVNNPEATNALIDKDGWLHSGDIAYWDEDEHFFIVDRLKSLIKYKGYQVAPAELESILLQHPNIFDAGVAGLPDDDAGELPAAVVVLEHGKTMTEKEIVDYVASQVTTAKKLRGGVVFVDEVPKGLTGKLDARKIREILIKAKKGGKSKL
# Summary of the method: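 Purified P. pyralis luciferase at 10 nM in 50 mM Tris Acetate (final), luminescence read within 5 minutes of enzyme addition to compounds. Activity normalised to PTC124 versus DMSO; concentration-response curves classed by r2, magnitude and activity.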
# [7] = molecular target: Cytochrome P450 1A2 (Homo sapiens) (UniProt P05177); assay: p450-cyp1a2 (AID 410; calls by dose curve; note: potency is the fitted concentration of half-maximal effect); conditions: recombinant CYP1A2, luciferin-ME demethylation, luminescence; series mostly up to 57 µM
# Chain of Cytochrome P450 1A2 (Homo sapiens) (P05177 whole entry, looked up): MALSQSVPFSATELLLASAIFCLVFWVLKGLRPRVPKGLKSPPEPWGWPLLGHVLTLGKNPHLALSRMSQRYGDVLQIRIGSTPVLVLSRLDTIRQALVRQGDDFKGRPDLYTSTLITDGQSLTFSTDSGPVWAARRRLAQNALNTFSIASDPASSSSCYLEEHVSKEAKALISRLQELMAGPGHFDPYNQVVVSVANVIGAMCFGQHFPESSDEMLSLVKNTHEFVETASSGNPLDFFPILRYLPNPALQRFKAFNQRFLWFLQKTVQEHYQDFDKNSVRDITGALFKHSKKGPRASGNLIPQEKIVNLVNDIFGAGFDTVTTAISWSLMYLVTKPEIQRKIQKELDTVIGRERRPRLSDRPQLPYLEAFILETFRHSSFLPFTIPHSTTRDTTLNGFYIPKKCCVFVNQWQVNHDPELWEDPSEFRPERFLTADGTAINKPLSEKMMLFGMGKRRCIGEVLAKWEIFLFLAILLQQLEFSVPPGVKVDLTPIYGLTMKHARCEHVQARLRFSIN
# Summary of the method: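 O-Demethylation of luciferin 6' methyl ether by human CYP1A2 is monitored as luciferase luminescence. Substrate sits at Km (100uM); enzyme is 20nM. Values are scaled to 57 uM furafylline as maximal inhibition.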
# [8] = Stat Signaling Pathway (AID 446; active = well fitted curve in either direction with a large enough effect, not every such curve was filed as active;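 note: ME-180 cervical cancer cells given 40 pM IL-6 alongside compound; SIE-controlled beta-lactamase reporter measured as 460/530 nm FRET emission ratio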); conditions: ME-180 (cervical carcinoma) SIE beta-lactamase reporter, IL-6 stimulated, 5 h; series mostly up to 7.69 µM
# Summary of the method: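 FRET read-out (405 nm excitation, 460/530 nm emission) of a beta-lactamase reporter under a STAT-inducible element in ME-180 cervical carcinoma cells. Cells with compound receive 40 pM IL-6 for 5 h. Values are normalised to AC90 stimulation and AC90 JAK-inhibitor controls.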
# [9] = molecular target: Cytochrome P450 3A4 (Homo sapiens) (UniProt P08684); assay: qHTS Assay for Activators of Cytochrome P450 3A4 (AID 885); conditions: recombinant CYP3A4, Luciferin-PPXE luminescence, 60 min; series mostly up to 57.1 µM; note: nearly all actives have a fitted effect of over 65% in size
# Chain of Cytochrome P450 3A4 (Homo sapiens) (P08684 whole entry, looked up): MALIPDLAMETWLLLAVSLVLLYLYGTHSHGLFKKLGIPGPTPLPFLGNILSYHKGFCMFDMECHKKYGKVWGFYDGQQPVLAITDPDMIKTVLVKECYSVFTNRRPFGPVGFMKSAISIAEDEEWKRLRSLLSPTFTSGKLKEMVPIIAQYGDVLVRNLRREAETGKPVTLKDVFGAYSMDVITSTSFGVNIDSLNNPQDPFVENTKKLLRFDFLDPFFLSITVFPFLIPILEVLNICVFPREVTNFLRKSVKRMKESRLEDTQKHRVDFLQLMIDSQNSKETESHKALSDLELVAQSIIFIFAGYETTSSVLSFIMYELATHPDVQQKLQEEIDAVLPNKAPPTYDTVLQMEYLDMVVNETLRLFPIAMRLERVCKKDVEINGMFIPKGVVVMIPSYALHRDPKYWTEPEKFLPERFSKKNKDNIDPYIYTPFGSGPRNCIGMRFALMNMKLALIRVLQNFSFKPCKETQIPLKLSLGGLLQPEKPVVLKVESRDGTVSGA
# Summary of the method: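 Luminescent readout of luciferin formed from 25 uM Luciferin-PPXE (KM level) by 20 nM CYP3A4 in 200 mM KPO4, with 60 min NADPH-driven reaction at room temperature after 10 min compound exposure. Ketoconazole (57 uM) defined 100% inhibition.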
# [10] = molecular target: Cytochrome P450 2D6 (Homo sapiens) (UniProt P10635); assay: qHTS Assay for Inhibitors and Substrates of Cytochrome P450 2D6 (AID 891); conditions: recombinant CYP2D6, luciferin-ME EGE luminescence; series mostly up to 57.1 µM; note: potency is the fitted concentration of half-maximal effect; nearly all actives have a fitted effect of over 60% in size
# Chain of Cytochrome P450 2D6 (Homo sapiens) (P10635 whole entry, looked up): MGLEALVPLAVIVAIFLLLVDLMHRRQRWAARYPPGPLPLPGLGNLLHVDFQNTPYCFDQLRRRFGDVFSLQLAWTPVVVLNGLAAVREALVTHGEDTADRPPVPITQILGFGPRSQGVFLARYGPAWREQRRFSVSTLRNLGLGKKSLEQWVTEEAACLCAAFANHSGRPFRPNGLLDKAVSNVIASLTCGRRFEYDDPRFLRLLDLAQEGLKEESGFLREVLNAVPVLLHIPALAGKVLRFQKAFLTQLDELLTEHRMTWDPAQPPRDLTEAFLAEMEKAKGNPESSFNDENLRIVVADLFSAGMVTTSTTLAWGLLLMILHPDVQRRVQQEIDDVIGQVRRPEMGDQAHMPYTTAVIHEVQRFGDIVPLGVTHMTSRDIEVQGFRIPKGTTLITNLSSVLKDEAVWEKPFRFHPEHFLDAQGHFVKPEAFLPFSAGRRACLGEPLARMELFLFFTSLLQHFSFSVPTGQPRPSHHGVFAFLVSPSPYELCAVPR
# Summary of the method: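 Luminescent read-out of luciferin formed by 5 nM human CYP2D6 demethylating 30 uM Luciferin-ME EGE (Km level) over 60 min at room temperature after NADPH regeneration addition. Data normalized to full inhibition by 1.43 uM quinidine.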
# [11] = Cell Viability - MRC5 (AID 434; calls by dose curve;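 note: potency is the fitted concentration of half-maximal effect; cells exposed to compound for 40 hours at 37 °C; potency reflects cytotoxicity seen as loss of intracellular ATP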); conditions: MRC5 lung fibroblast viability, qHTS
# Summary of the method: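 ATP luminescence read-out (CellTiter-Glo, 20 min RT) after 40 hr, 37 °C compound exposure of 1500 MRC5 cells/well. Data normalized to DMSO (basal) and 100 uM tamoxifen (100% inhibition); AC50 from standard Hill equation.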
# [12] = molecular target: ATP-dependent 6-phosphofructokinase (Trypanosoma brucei brucei) (UniProt O15648); assay: qHTS Assay to Find Inhibitors of T. brucei phosphofructokinase: hit validation (AID 492961);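 note: luminescence reports ADP formed as PFK phosphorylates fructose-6-phosphate with ATP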; conditions: T. brucei PFK, ADP-Glo luminescence; series mostly up to 51.4 µM
# Chain of ATP-dependent 6-phosphofructokinase (Trypanosoma brucei brucei) (O15648 whole entry, looked up): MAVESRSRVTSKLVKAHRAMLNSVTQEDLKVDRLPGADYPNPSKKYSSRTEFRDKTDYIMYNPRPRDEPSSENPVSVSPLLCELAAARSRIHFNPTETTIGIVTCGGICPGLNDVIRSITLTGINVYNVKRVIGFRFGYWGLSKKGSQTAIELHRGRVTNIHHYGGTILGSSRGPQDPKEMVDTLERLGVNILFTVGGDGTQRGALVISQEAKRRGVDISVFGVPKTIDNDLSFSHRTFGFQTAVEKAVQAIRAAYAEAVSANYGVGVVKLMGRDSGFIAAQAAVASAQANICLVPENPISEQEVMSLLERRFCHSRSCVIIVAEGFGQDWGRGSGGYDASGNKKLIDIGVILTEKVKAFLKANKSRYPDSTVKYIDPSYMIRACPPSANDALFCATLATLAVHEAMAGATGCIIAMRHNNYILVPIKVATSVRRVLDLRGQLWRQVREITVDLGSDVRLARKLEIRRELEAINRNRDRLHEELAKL
# Summary of the method: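 Compounds titrated; %activity normalized to 0x and 1x enzyme controls, curve-fitted. Readout: ADP-Glo luminescence after 45 min room-temperature reaction of 1.25 nM PFK, 0.1 mM ATP, 0.5 mM F6P, pH 8.0.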
# [13] = qHTS profiling for inhibitors of Plasmodium falciparum proliferation (AID 504749); note: potency is the fitted concentration of half-maximal effect; for all read-outs here: nearly all actives have a fitted effect of over 60% in size; conditions: P. falciparum in erythrocytes, SYBR Green DNA, 72 h; for activity, negative = inhibition: at 28.7 µM (top of the series)
# Summary of the method: (§1)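 Each compound contacts P. falciparum-infected red blood cells for 72 h at 37 C; lysis buffer (Tris, EDTA, saponin, Triton X, SYBR Green I) is added and fluorescence measured next morning; values normalized to controls.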
# [14] = tested on: AS120; assay: as above; conditions: P. falciparum in erythrocytes, SYBR Green DNA, 72 h; series mostly up to 28.7 µM
# Summary of the method: as §1
# [15] = tested on: ATS189; assay: as above; conditions: P. falciparum in erythrocytes, SYBR Green DNA, 72 h; series mostly up to 28.7 µM
# Summary of the method: as §1
# [16] = tested on: CP335; assay: as above; conditions: P. falciparum in erythrocytes, SYBR Green DNA, 72 h; series mostly up to 28.7 µM
# Summary of the method: as §1
# [17] = tested on: TAB113; assay: as above; conditions: P. falciparum in erythrocytes, SYBR Green DNA, 72 h; series mostly up to 28.7 µM
# Summary of the method: as §1
# [18] = tested on: W2; assay: as above; conditions: P. falciparum in erythrocytes, SYBR Green DNA, 72 h; series mostly up to 28.7 µM
# Summary of the method: as §1
# [19] = Cell Viability - Hek293 (AID 427;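 active = compounds whose dose-response curve shows a full or clear partial loss of cell viability, called from curve shape rather than a numeric limit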;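 note: potency is the fitted concentration of half-maximal effect; cells exposed to compound for 40 hours at 37 °C before reading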); conditions: qHTS
# Summary of the method: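 Luminescent ATP content (CellTiter-Glo, 20 min at room temperature) was measured after a 40 hr, 37 °C compound exposure of HEK293 cells. AC50 values came from Hill-equation fits of qHTS concentration-response data normalized to DMSO and 100 uM tamoxifen.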
# [20] = Cell Viability - LYMP2-025 (AID 976); conditions: LYMP2-025 lymphoblastoid cell viability; series mostly up to 92.2 µM
# Summary of the method: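 Acute cytotoxicity is scored as a concentration-dependent fall in intracellular ATP, measured by luciferase luminescence, in human lymphoblastoid LYMP2-025 cells exposed to compound for 24 hours at 37 C. AC50 values come from standard Hill fits.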
smiles,measurement,setting,value
COc1ccc2[nH]cc(CCNc3nc(-c4c(C)noc4C)nc4ccccc34)c2c1,Potency,[1],inactive
c1ccc2c(c1)[nH]c1ccccc12,Potency,[2],inactive
same,outcome,[3],inactive
Cc1ccc(N)c([N+](=O)[O-])c1,Potency,[4],inactive
same,Potency,[5],inactive
CCCCCCCCCCCCCCCC(=O)OCC(O)C1OC(=O)C(O)=C1O (configuration not stated),Potency,[6],inactive
COc1ccc2[nH]cc(CCNc3ncncc3-c3ccccc3C(F)(F)F)c2c1,Potency,[7],10 µM (active)
same,outcome,[8],inactive
same,Potency,[1],inactive
same,outcome,[9],inactive
same,Potency,[10],2 µM (active)
CCO,Potency,[11],> 92 µM (inactive)
same,Potency,[2],inactive
same,Potency,[5],inactive
same,outcome,[3],inactive
COc1ccccc1CNc1ccnc(-c2cccnc2)n1,Potency,[1],inactive
CNc1ncncc1-c1ccccc1CN(C)C,outcome,[8],inactive
same,Potency,[1],inactive
CN(C)c1ccc(-c2cncnc2NCCc2cnc[nH]2)cc1,Potency,[7],1.26 µM (active)
same,Potency,[1],inactive
same,outcome,[9],inactive
same,Potency,[10],5.01 µM (active)
NC1=NC(S)C2N=CN=C2N1 (configuration not stated),outcome,[12],inactive
same,"activity, negative = inhibition",[13]; parasite line A,3.76% (inactive)
same,"activity, negative = inhibition",[13]; parasite line B,-5.29% (inactive)
same,Potency,[14],inactive
same,Potency,[15],inactive
same,Potency,[16],inactive
same,Potency,[17],inactive
same,Potency,[18],inactive
OCCNCCO,Potency,[11],> 92 µM (inactive)
same,Potency,[4],inactive
COc1ccccc1-c1nc(NC2CC2)c2ccccc2n1,Potency,[7],0.316 µM (active)
same,outcome,[8],inactive
same,outcome,[9],inactive
c1ccccc1,Potency,[19],> 92 µM (inactive)
same,Potency,[20],inactive
CCC(O)OC(O)CC (configuration not stated),Potency,[20],inactive
Nc1ccc(S(=O)(=O)O)cc1,Potency,[4],inactive
same,Potency,[20],inactive
Clc1ccccc1-c1ccc2ncnc(NCCN3CCOCC3)c2c1,Potency,[7],5.01 µM (active)
same,outcome,[8],inactive
same,outcome,[9],inactive
Clc1cc(Cl)c(Cl)cc1Cl,Potency,[2],inactive
same,Potency,[4],inactive
CO[C@@H]1[C@@H](OC2OC(C)C(OC3CC(C)(O)C(OC(=O)CC(C)C)C(C)O3)C(N(C)C)C2O)[C@@H](CC=O)C[C@@H](C)C(=O)/C=C\C2O[C@H]2C[C@@H](C)OC(=O)C[C@H]1OC(C)=O (some centres not stated),outcome,[12],inactive
same,Potency,[6],inactive
same,Potency,[13]; parasite line A,11.2 µM (active)
same,Potency,[13]; parasite line B,10 µM (active)
same,Potency,[14],10 µM (active)
same,Potency,[15],11.2 µM (active)
same,Potency,[16],6.75 µM (active)
same,Potency,[17],12.6 µM (active)
same,Potency,[18],1.69 µM (active)
CC1(C)CC(N=C=O)CC(C)(CN=C=O)C1 (configuration not stated),Potency,[19],> 92 µM (inactive)
same,Potency,[20],inactive
CC(=O)OC/C=C(\C)CCC=C(C)C,Potency,[19],> 92 µM (inactive)
same,Potency,[2],inactive
same,Potency,[5],inactive
same,Potency,[20],inactive
CN(C)C=O,Potency,[19],> 92 µM (inactive)
same,Potency,[11],> 92 µM (inactive)
same,Potency,[2],inactive
same,Potency,[4],inactive
same,Potency,[5],inactive
same,Potency,[20],inactive
COc1cccc(-c2nc(NCCN3CCOCC3)c3ccccc3n2)c1,outcome,[8],inactive
same,Potency,[1],inactive
same,outcome,[9],inactive
C=Cc1ccccc1Cl,Potency,[11],> 92 µM (inactive)
same,outcome,[3],inactive
O=[N+]([O-])c1cccc(Cl)c1Cl,Potency,[4],inactive
same,Potency,[5],inactive
Nc1ccc(Cl)cc1Cl,Potency,[11],> 92 µM (inactive)
same,Potency,[4],inactive
same,Potency,[20],inactive
C=CCOC(=O)c1ccccc1C(=O)OCC=C,Potency,[19],> 92 µM (inactive)
same,Potency,[5],inactive
COCC(=O)O,Potency,[11],> 92 µM (inactive)
same,Potency,[4],inactive
same,Potency,[5],inactive
Cc1ccc([N+](=O)[O-])cc1N,Potency,[2],inactive
same,Potency,[4],inactive
same,Potency,[5],inactive
COc1ncc2nc(-c3ccccc3)c(=O)n(CCc3ccccc3)c2n1,outcome,[8],inactive
O=C(O)c1ccc(O)cc1O,Potency,[11],> 92 µM (inactive)
Cc1ccccc1-c1ccc2ncnc(NCCN3CCOCC3)c2c1,outcome,[8],inactive
COCCn1c(=O)c(-c2ccc(F)cc2)nc2cnc(Oc3ccccc3)nc21,Potency,[7],0.794 µM (active)
same,Potency,[1],inactive
same,outcome,[9],inactive
CCNc1ncc2nc(CCc3ccccc3)c(=O)n(C3CC3)c2n1,Potency,[7],3.16 µM (active)
same,outcome,[8],inactive
same,outcome,[9],inactive
same,Potency,[10],0.398 µM (active)
N#Cc1cccc(-c2ccc3ncnc(NCc4cccs4)c3c2)c1,Potency,[7],0.1 µM (active)
same,outcome,[8],inactive
same,Potency,[1],inactive
same,outcome,[9],inactive
O=c1c(-c2ccccc2)nc2cnc(N3CCOCC3)nc2n1CCc1ccccc1,Potency,[7],12.6 µM (active)
same,outcome,[9],inactive
ClCCCl,Potency,[20],inactive
O=NO,Potency,[5],inactive
same,Potency,[20],inactive
S=C1NC=NC2N=CNC12 (configuration not stated),outcome,[12],inactive
same,Potency,[6],inactive
same,"activity, negative = inhibition",[13]; parasite line A,-17.9% (inactive)
same,"activity, negative = inhibition",[13]; parasite line B,-14.3% (inactive)
same,Potency,[14],inactive
same,Potency,[15],inactive
same,Potency,[16],inactive
same,Potency,[17],inactive
same,Potency,[18],inactive
